Results filed as inconclusive are left out. Activity calls are given as the source filed them. Rule for the calls, unless noted: active = hit-call score of the fitted dose curve at least 0.9, where 1 is the maximum; inactive = score below 0.9.

The results in this text go back to PubChem BioAssay (EPA / NIEHS).

The nature of assay [1]: ATG_PBREM_CIS: Attagene CIS-FACTORIAL HepG2 Assay for human Phenobarbital-responsive Enhancer Module (PBREM) (AID 2282955). Particulars: HepG2 PBREM cis-reporter, Attagene multiplexed transcription; actives raise or lower the signal. In outline:
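Fluorescence of labelled reporter cDNA fragments, resolved by capillary electrophoresis, gives mRNA induction in transfected HepG2 cells treated for 24 h; DMSO serves as negative control and baseline.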

For assay [2], the target named is Paired box protein Pax-6 (Homo sapiens) (UniProt P26367). The assay can be described thus: ATG_Pax6_CIS: Attagene CIS-FACTORIAL HepG2 Assay for human Paired Box 6 (PAX6) (AID 2282956). The settings on record: HepG2 CIS-FACTORIAL PAX6 reporter transcription, RNA readout; actives raise or lower the signal. In short, it runs like this:
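Multiplexed cis-reporter HepG2 system; 24 h treatment; reporter mRNA read by RT-PCR/CE fluorescence; bidirectional fit vs DMSO.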

Assay [3] is described as follows: ATG_PXRE_CIS: Attagene CIS-FACTORIAL HepG2 Assay for human Pregnane X Receptor Element (PXRE) (AID 2282957). Particulars: HepG2 Attagene CIS-FACTORIAL PXRE reporter, mRNA; actives raise or lower the signal. In outline:
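Multiplexed cis-reporter assay in transiently transfected human HepG2 cells; 24 h chemical exposure. Reporter transcripts quantified by RT-PCR with fluorescent labeling and capillary electrophoresis.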

A short description of assay [4]: ATG_PPRE_CIS: Attagene CIS-FACTORIAL HepG2 Assay for human Peroxisome Proliferator-activated Response Element (PPRE) (AID 2282958). The settings on record: HepG2 PPRE cis-element reporter, Attagene transcription factor profiling; actives raise or lower the signal. In outline: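 Cells are first transfected transiently with the multiplexed reporter library, then dosed for 24 h. Total RNA is reverse-transcribed, amplified, fluorescently end-labeled and HpaI-cut before capillary electrophoresis; activity is fitted bidirectionally against DMSO controls.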

A short description of assay [5]: ATG_RORE_CIS: Attagene CIS-FACTORIAL HepG2 Assay for human RAR-related Orphan Receptor Element (RORE) (AID 2282959). Particulars: HepG2 Attagene cis-factorial RORE reporter, mRNA; actives raise or lower the signal. In short, it runs like this: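 Cells were HepG2 carrying transfected cis-regulated reporter constructs, dosed for 24 hours. Total RNA was reverse-transcribed and reporter cDNA amplified, fluorescently labeled and sized by capillary electrophoresis. Activity was fitted bidirectionally relative to DMSO.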

A short description of assay [6]: ATG_Sox_CIS: Attagene CIS-FACTORIAL HepG2 Assay for human SRY-box transcription factor (SOX) (AID 2282960). The settings on record: HepG2 Attagene cis-factorial SOX reporter, mRNA; actives raise or lower the signal. In short, it runs like this:
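Transient MRTU transfection of HepG2; 24 h compound incubation; TriZol RNA, oligo(dT) RT, PCR, 6-FAM primer extension, HpaI cut, CE. Bidirectional fit, DMSO = baseline.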

The target in assay [7] is Transcription factor Sp1 (Homo sapiens) (UniProt P08047). The assay is described as follows: ATG_Sp1_CIS: Attagene CIS-FACTORIAL HepG2 Assay for human Specificity Protein 1 (Sp1) (AID 2282961). The settings on record: HepG2 Sp1 cis-reporter transcription, actives raise or lower the signal. In outline: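 Endogenous Sp1 activity was gauged in human liver HepG2 cells bearing transfected reporter units under a cis-regulating promoter. After 24 h dosing, reporter mRNA was quantified by RT-PCR with capillary electrophoresis, and activity fitted bidirectionally versus DMSO.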
Sequence of Transcription factor Sp1 (Homo sapiens) (P08047 whole entry, looked up): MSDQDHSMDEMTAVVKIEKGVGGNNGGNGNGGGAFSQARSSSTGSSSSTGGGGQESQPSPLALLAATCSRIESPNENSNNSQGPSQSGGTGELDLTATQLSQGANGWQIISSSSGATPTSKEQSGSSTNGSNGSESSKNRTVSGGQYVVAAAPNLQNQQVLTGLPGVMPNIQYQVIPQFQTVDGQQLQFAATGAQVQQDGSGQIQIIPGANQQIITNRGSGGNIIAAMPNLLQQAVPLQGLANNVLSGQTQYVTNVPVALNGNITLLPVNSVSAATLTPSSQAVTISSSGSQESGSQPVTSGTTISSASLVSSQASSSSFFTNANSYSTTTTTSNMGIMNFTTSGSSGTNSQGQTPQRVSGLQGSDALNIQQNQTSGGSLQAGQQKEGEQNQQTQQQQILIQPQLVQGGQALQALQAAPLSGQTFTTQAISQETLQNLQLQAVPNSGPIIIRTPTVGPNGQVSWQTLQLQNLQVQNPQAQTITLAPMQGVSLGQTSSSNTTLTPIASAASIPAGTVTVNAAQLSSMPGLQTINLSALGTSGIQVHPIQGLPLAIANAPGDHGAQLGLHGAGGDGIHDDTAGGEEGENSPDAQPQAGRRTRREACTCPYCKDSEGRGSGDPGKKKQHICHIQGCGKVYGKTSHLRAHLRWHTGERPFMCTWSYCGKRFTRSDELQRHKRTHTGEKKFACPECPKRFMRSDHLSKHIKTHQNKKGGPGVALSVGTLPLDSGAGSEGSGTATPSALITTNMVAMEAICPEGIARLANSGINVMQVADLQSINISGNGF

Assay [8] in a line: ATG_SREBP_CIS: Attagene CIS-FACTORIAL HepG2 Assay for human Sterol Regulatory Element Binding (SREBP) (AID 2282962). Particulars: HepG2 Attagene cis-factorial SREBP reporter, mRNA; actives raise or lower the signal. In short, it runs like this: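 mRNA induction of transfected cis-promoter reporters in HepG2 cells, 24 h post-dose. Detection: RT-PCR with 6-FAM-labelled products, HpaI digest, capillary electrophoresis. DMSO served as negative control and baseline.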

Assay [9] addresses Signal transducer and activator of transcription 3 (Homo sapiens) (UniProt P40763). The assay can be described thus: ATG_STAT3_CIS: Attagene CIS-FACTORIAL HepG2 Assay for human Signal Transducer and Activator of Transcription 3 (STAT3) (AID 2282963). The settings on record: HepG2, Attagene cis-factorial STAT3 reporter transcription; actives raise or lower the signal. In short, it runs like this: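 HepG2 cells transiently transfected with multiple cis-element-driven reporter units report endogenous transcription factor activity. After 24 h compound exposure, reporter mRNA is measured by RT-PCR, 6-FAM labelling, HpaI digestion and capillary electrophoresis. Fitted bidirectionally versus DMSO.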

Assay [10] can be described thus: ATG_TA_CIS: Attagene CIS-FACTORIAL HepG2 Assay for human TA Basal Promoter (AID 2282964). The settings on record: HepG2 Attagene CIS-factorial TA basal promoter reporter; actives raise or lower the signal. In outline: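 Background internal-marker endpoint from a 52-component HepG2 cis-reporter panel. Cells treated 24 h; reporter transcripts quantified via RT-PCR and CE fluorescence against DMSO baseline.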

A short description of assay [11]: ATG_TCF_b_cat_CIS: Attagene CIS-FACTORIAL HepG2 Assay for human T-Cell-Factor with beta-catenin (TCF/b-cat) (AID 2282965). Particulars: HepG2 TCF/beta-catenin cis-reporter transcription, actives raise or lower the signal. In short, it runs like this:
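Cells of the HepG2 line carry transiently transfected reporter units whose promoters respond to endogenous factors. Twenty-four hours post-dosing, reporter mRNA induction is measured by fluorescent RT-PCR and capillary electrophoresis, with DMSO as baseline.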

Assay [12] is described as follows: ATG_TAL_CIS: Attagene CIS-FACTORIAL HepG2 Assay for human TAL Basal Promoter (AID 2282966).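 Note: background control endpoint measuring basal TAL promoter reporter mRNA not a specific factor.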 The settings on record: HepG2 Attagene cis-factorial TAL promoter reporter; actives raise or lower the signal. In outline: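 Steps: transfect HepG2 with multiple reporter transcription units; dose 24 h; isolate RNA, reverse-transcribe, PCR-amplify, label with 6-FAM, digest with HpaI; resolve by capillary electrophoresis. Bidirectional fitting against DMSO baseline.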

Assay [13] is described as follows: ATG_TGFb_CIS: Attagene CIS-FACTORIAL HepG2 Assay for human Transforming Growth Factor (TGF) (AID 2282967). Particulars: HepG2 Attagene CIS TGFb reporter, mRNA transcription; actives raise or lower the signal. In outline: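 Liver HepG2 line, cis-factorial reporter panel, 24 h dosing. Quantitation: RT-PCR products labeled with 6-FAM, cut with HpaI, resolved by capillary electrophoresis; DMSO-referenced bidirectional analysis.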

Assay [14] can be described thus: ATG_VDRE_CIS: Attagene CIS-FACTORIAL HepG2 Assay for human Vitamin D Receptor Element (VDRE) (AID 2282968). The settings on record: HepG2 VDRE cis-reporter transcription, actives raise or lower the signal. In outline:
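Transiently transfected HepG2 cells carrying cis-regulated reporter transcription units were exposed for 24 h. Reporter mRNA was measured by RT-PCR with fluorescent labelling and capillary electrophoresis, and fitted in both directions against DMSO.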

Assay [15] deals with Nuclear receptor subfamily 1 group I member 3 (Homo sapiens) (UniProt Q14994). The assay can be described thus: ATG_CAR_TRANS: Attagene TRANS-FACTORIAL HepG2 Assay for human Constitutive Androstane Receptor (CAR) (AID 2282969; active = hit-call score of the fitted dose curve at least 0.9, where 1 is the maximum;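 note: activators raise reporter mRNA above DMSO so AC50 marks induction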). Particulars: HepG2 Attagene TRANS-FACTORIAL CAR reporter. In short, it runs like this: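 HepG2 cells transiently transfected with GAL4-UAS reporter units; TRANS format reads activity of exogenous chimeric NR-Gal4 protein. After 24 h dosing, reporter mRNA quantified by RT-PCR, 6-FAM labelling and capillary electrophoresis; gain of signal fitted against DMSO.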
Sequence of Nuclear receptor subfamily 1 group I member 3 (Homo sapiens) (Q14994 whole entry, looked up, the tested form may be a part): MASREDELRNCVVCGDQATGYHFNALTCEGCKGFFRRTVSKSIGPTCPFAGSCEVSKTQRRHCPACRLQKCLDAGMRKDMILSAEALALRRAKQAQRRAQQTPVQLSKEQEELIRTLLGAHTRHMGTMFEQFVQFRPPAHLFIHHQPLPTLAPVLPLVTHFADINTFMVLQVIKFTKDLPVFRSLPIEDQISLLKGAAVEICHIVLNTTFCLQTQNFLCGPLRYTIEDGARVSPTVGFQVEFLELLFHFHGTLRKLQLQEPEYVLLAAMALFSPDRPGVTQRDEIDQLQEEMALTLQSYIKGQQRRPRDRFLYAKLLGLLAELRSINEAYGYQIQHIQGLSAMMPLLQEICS

Assay [16] has as its target Estrogen receptor (Homo sapiens) (UniProt P03372). The assay can be described thus: ATG_ERa_TRANS: Attagene TRANS-FACTORIAL HepG2 Assay for human Estrogen Receptor alpha (ERa) (AID 2282970; active = hit-call score of the fitted dose curve at least 0.9, where 1 is the maximum). The settings on record: HepG2 Attagene TRANS ERa GAL4 reporter, mRNA. In short, it runs like this: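 Multiplexed cell-based reporter format in HepG2: chimeric ERa-Gal4 protein drives GAL4-UAS reporter transcription. Fluorescent reporter mRNA quantified by capillary electrophoresis 24 hours after dosing; endpoint fitted as signal gain against DMSO.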

In assay [17] the target is Steroid hormone receptor ERR1 (Homo sapiens) (UniProt P11474). The assay can be described thus: ATG_ERRa_TRANS: Attagene TRANS-FACTORIAL HepG2 Assay for human Estrogen-Related Receptor alpha (ERRa) (AID 2282971; active = hit-call score of the fitted dose curve at least 0.9, where 1 is the maximum). Particulars: HepG2 Attagene TRANS reporter, ERRa transactivation. In outline:
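Signal gain relative to DMSO for an ERRa-Gal4 chimeric receptor, read as reporter mRNA by RT-PCR/capillary electrophoresis. Human HepG2 liver cells, transient multiplex reporter transfection, 24 h chemical exposure.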

For assay [18], the target named is X-box-binding protein 1 (Homo sapiens) (UniProt P17861). The assay is described as follows: ATG_Xbp1_CIS: Attagene CIS-FACTORIAL HepG2 Assay for human X-box Binding Protein 1 (XBP1) (AID 2282972). The settings on record: HepG2 XBP1 cis-element reporter, Attagene multiplex; actives raise or lower the signal. In outline:
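Fluorescence-labelled cDNA fragments from reporter transcripts, separated by capillary electrophoresis, give the signal. Source: HepG2 cells transfected with promoter-driven reporter units, harvested 24 h post-dose. DMSO served as reference for bidirectional curve fitting.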

In assay [19] the target is Androgen receptor (Homo sapiens) (UniProt P10275). The assay is described as follows: ATG_AR_TRANS: Attagene TRANS-FACTORIAL HepG2 Assay for human Androgen Receptor (AR) (AID 2282973; active = hit-call score of the fitted dose curve at least 0.9, where 1 is the maximum). Particulars: HepG2 Attagene TRANS-FACTORIAL AR reporter transcription. In outline: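 Chimeric nuclear receptor–Gal4 activity was assessed in human HepG2 hepatocytes after 24 h chemical dosing. Induced reporter mRNA was detected via labelled RT-PCR fragments on capillary electrophoresis, and gain of signal was analysed against DMSO.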
Sequence of Androgen receptor (Homo sapiens) (P10275 whole entry, looked up, the tested form may be a part): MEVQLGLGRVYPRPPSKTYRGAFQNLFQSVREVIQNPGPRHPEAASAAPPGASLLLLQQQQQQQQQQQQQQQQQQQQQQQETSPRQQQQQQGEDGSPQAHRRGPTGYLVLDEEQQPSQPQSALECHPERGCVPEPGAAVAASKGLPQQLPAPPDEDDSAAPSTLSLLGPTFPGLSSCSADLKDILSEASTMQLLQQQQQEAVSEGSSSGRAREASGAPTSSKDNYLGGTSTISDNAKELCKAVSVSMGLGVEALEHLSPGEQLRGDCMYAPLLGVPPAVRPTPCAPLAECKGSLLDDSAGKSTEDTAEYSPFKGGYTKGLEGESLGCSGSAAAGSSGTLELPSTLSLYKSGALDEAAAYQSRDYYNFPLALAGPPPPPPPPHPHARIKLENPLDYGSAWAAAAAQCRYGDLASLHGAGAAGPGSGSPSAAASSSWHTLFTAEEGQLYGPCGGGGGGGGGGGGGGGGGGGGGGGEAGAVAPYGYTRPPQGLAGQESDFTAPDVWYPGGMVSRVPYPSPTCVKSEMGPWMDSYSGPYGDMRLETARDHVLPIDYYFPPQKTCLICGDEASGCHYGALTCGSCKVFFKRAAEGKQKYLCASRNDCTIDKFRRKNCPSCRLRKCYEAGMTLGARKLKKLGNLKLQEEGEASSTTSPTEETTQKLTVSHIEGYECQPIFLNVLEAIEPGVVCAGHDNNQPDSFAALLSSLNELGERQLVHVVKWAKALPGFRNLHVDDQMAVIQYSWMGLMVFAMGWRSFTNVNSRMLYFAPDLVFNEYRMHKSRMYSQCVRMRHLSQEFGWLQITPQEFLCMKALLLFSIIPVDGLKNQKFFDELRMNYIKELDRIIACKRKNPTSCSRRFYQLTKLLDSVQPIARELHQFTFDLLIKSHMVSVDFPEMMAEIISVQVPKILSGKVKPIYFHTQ

The nature of assay [20]: ATG_M_19_TRANS: Attagene TRANS-FACTORIAL HepG2 Assay for M19 Transcription Factor (Internal Marker) (AID 2282974; active = hit-call score of the fitted dose curve at least 0.9, where 1 is the maximum). Particulars: HepG2 Attagene TRANS-FACTORIAL M19 internal marker reporter. In short, it runs like this: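 Cells: human HepG2, transiently transfected with multiplexed reporter transcription units. Exposure: 24 h. Detection: RT-PCR of reporter mRNA with capillary electrophoresis. Analysis: gain-of-signal vs DMSO.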

Sequence of Estrogen receptor (Homo sapiens) (P03372 whole entry, looked up, the tested form may be a part): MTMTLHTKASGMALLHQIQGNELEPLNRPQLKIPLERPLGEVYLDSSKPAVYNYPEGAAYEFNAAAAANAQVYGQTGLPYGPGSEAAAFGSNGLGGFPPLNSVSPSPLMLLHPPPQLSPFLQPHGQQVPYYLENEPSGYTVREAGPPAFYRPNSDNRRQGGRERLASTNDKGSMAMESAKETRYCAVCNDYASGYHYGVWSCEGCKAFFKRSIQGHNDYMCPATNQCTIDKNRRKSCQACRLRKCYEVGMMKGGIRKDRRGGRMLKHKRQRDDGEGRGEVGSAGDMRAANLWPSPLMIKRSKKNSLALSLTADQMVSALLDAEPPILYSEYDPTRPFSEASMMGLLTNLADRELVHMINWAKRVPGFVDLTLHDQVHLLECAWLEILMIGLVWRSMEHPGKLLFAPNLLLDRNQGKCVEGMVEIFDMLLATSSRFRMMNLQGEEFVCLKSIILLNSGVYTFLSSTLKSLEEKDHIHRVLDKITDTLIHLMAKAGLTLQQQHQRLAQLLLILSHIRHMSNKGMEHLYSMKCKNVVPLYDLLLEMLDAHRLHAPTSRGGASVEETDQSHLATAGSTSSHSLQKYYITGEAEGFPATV
Sequence of Paired box protein Pax-6 (Homo sapiens) (P26367 whole entry, looked up): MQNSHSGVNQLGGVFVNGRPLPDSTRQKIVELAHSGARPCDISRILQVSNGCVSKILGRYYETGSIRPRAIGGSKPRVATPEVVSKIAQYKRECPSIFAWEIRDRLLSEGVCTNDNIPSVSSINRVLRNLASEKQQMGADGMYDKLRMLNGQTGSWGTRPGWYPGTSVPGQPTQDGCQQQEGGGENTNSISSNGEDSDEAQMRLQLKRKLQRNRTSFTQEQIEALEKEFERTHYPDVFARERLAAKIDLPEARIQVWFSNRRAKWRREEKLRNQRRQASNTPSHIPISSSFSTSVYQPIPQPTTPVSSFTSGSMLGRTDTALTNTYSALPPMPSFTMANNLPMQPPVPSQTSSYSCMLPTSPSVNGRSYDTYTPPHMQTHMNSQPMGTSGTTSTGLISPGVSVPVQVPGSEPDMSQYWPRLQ
Sequence of Signal transducer and activator of transcription 3 (Homo sapiens) (P40763 whole entry, looked up): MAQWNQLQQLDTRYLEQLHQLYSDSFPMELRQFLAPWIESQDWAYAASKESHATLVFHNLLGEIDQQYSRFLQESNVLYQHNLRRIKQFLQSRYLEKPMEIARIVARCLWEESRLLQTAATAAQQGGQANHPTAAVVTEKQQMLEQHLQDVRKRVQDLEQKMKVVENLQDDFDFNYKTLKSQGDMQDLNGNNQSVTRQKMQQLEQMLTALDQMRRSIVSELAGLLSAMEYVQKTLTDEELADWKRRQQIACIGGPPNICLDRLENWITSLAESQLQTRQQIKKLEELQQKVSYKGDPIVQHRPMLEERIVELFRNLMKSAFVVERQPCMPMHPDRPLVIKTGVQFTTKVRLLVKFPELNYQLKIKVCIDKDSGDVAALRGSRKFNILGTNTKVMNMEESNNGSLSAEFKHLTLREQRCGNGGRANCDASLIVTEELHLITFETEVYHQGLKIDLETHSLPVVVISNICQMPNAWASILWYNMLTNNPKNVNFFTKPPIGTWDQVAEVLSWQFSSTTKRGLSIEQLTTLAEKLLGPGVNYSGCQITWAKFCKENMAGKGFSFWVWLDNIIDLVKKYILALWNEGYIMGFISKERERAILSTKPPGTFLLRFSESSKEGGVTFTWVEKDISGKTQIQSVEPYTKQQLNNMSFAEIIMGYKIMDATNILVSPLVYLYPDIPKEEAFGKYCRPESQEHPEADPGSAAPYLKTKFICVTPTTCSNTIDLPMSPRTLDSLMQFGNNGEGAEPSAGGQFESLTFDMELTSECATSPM
Sequence of X-box-binding protein 1 (Homo sapiens) (P17861 whole entry, looked up, the tested form may be a part): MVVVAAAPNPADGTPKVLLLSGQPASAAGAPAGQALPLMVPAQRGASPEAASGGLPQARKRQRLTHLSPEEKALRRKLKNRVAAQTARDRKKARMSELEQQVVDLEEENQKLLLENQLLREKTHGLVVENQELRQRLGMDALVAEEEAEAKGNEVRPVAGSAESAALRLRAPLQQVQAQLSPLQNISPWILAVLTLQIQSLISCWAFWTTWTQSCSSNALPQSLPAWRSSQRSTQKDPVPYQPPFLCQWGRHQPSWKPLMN
Sequence of Steroid hormone receptor ERR1 (Homo sapiens) (P11474 whole entry, looked up, the tested form may be a part): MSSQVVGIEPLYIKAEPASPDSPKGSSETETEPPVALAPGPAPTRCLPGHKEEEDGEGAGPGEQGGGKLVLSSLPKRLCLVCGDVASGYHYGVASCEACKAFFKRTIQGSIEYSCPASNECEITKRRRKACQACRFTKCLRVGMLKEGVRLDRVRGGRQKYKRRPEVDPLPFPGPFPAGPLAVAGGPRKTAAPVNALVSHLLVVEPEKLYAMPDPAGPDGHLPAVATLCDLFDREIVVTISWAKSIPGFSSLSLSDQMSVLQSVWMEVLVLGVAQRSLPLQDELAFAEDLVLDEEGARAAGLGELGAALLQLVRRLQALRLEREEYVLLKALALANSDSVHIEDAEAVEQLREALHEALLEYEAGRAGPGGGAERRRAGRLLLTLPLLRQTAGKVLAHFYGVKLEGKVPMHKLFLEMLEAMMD

Take `CC(O)C(F)(F)C(F)(F)F` (stereo not given): the outcome in [1], in assay [2], in assay [3], in assay [4], in assay [5] and in assay [6] was inactive. Also, the result in assay [7], in [8], in [9], in assay [10], in [11] and in assay [12] was inactive. In addition, the call in assay [13], in assay [14], in assay [15], in [16], in assay [17] and in [18] was inactive. Also, the compound was called inactive in assay [19] and in assay [20].
Consider `FC(F)(F)C(F)(C(F)(F)F)C(F)(F)C(F)(F)CC1CO1` (stereo not given), for which the outcome in [1], in assay [2], in [3], in assay [4], in assay [5] and in assay [6] was inactive. The compound was called inactive in assay [7], in assay [8], in assay [9], in [10], in assay [11] and in [12]. For the same compound, the result in assay [13], in [14], in assay [16], in [18] and in assay [19] was inactive.
`N#Cc1c(-c2ccc(Cl)cc2)[nH]c(C(F)(F)F)c1Br`: the AC50 in assay [1] was 122 nM (active); in [3], 2600 nM (active); in [5], 1000 nM (active); in assay [8], 274 nM (active); in assay [14] it was 605 nM (active). Besides, the compound was classed as inactive in [2], in assay [4], in assay [6], in assay [7], in assay [9] and in [10]. For the same compound, the outcome in assay [11], in assay [12], in [13], in assay [16], in assay [18] and in assay [19] was inactive. The call in [20] was inactive.
